The list is not random: actives were taken first. Their share in the collection is about 19%.
IL1B secr inh – qHTS for Inhibitors of Inflammasome Signaling: IL-1-beta AlphaLISA Primary Screen; THP-1 LPS/ATP IL-1B secretion, AlphaLISA, 16 h; hits give low values; hit rate 4.7% among 360,000; AID 743279, 2014; activity change, % at 57.5 µM; in the data active means activity change below about -50%; inconclusive means mostly about -30% to -49%
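Secreted IL-1B measured by AlphaLISA bead assay after 16 h compound exposure of THP-1 cells; compounds (final up to 57.5 uM) added 1 h before LPS (250 ng/mL) and ATP (1.25 mM) stimulation; lower signal means less secretion.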
DT40 TDP1 no CPT – qHTS for Inhibitors of human tyrosyl-DNA phosphodiesterase 1 (TDP1): qHTS in cells in absence of CPT | DT40 Tdp1-/- hTDP1 cells, no CPT, ATP luminescence, 48 h | Potency, µM (top dose mostly 46.2 µM), most hits filed as inhibitors | hit rate 15% among 420,000 | AID 686978, 2013; further: nearly all actives have a fitted effect of over 55% in size
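Chicken DT40 Tdp1-/- cells stably complemented with human TDP1 were seeded at 400 cells/well with DMSO in place of 20 nM camptothecin. After compound pinning, cells grew at least 48 hr at 37 °C; viability read by CellTiter-Glo luminescence.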
HT1080-NT tox – qHTS for induction of synthetic lethality in tumor cells producing 2HG: qHTS for the HT-1080-NT fibrosarcoma cell line. HT-1080-NT fibrosarcoma viability, CellTiter-Glo ATP luminescence, 48 h. Potency, µM (doses to about 46.1 µM), most hits filed as cytotoxic. hit rate 1.6% among 360,000. AID 686970, 2013;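 further: NT is the 2HG producing partner of a matched IDH1 knockdown line; nearly all actives have a fitted effect of over 55% in size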
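Fibrosarcoma NT cells, 750 per well in 5% FBS RPMI, were exposed to compound for 48 hours. Viability: CellTiter-Glo luminescence.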
TDP1 cell CPT – qHTS for Inhibitors of human tyrosyl-DNA phosphodiesterase 1 (TDP1): qHTS in cells in presence of CPT. Potency, µM (series often up to 46.2 µM), actives largely listed as inhibitors. chicken DT40 Tdp1-/-;hTDP1 cells + 20 nM CPT, ATP luminescence, 48 h. AID 686979, 2013. hit rate 12% among 420,000; further: nearly all actives have a fitted effect of over 55% in size
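Chicken DT40 Tdp1-/- cells complemented with human TDP1, 400 cells/well, exposed to compounds plus 20 nM camptothecin for at least 48 h at 37 C; viability read as ATP content by CellTiter-Glo luminescence.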
HT1080 IDH1KD tx – qHTS for induction of synthetic lethality in tumor cells producing 2HG: qHTS for the HT-1080-IDH1KD cell line. HT-1080 IDH1 knockdown viability, ATP luminescence, 48 h. hit rate 2% among 360,000. Potency, µM (highest dose often 46.1 µM), actives largely listed as cytotoxic
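IDH1KD HT-1080 cells, 750/well, RPMI + 5% FBS; compound pinned after 2 h settling; 48 h, 37 °C; CellTiter-Glo luminescence; % activity normalised to DMSO and no-cell wells; curves fitted, classed by r2 and efficacy.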
ELG1 repair inh – qHTS screen for small molecules that inhibit ELG1-dependent DNA repair in human embryonic kidney (HEK293T) cells expressing luciferase-tagged ELG1; HEK293T ELG1-luciferase reporter, luminescence, 16 h; DNA damage induced by 5-fluorouridine; hit rate 2.3% among 330,000; AID 504467, 2011; Potency, µM (top dose mostly 46.1 µM), usual class: inhibitors; further: nearly all actives have a fitted effect of over 55% in size
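Step one: seed 2,000 cells per well. Step two: pin-transfer compound or DMSO alongside 5-fluorouridine. Step three: incubate 16 hr, 37 °C, 5% CO2. Step four: add ONE-Glo, wait 30 min, read luminescence.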
Large screens that a line does not name were inactive; ! = repeats disagree. Unless noted, the call rests on the fitted dose curve; in most records, active means well fitted curve in the direction sought with a large enough effect; inconclusive means small, poorly fitted or top-dose-only effect, or another doubt; inactive means no such curve, though single readings can be large; an effect the other way counts as inactive or inconclusive.

Cc1cccc(C#N)c1	ELG1 repair inh inconclusive
CN1C(=O)/C(=C/C=C/c2ccco2)C(=O)NC1=S	DT40 TDP1 no CPT inconclusive, TDP1 cell CPT inconclusive
CCOC(=O)C1(c2ccccc2)CCN(CCC(=O)Nc2ccc(C(=O)OC)cc2)CC1	DT40 TDP1 no CPT inconclusive, TDP1 cell CPT 20.6µM
Cn1cccc1/C=C1\C(=O)NC(=O)N(Cc2ccco2)C1=O	DT40 TDP1 no CPT inconclusive, TDP1 cell CPT 9.2µM
COc1ccc(C(=O)CN2CCCCC2)cc1	ELG1 repair inh inconclusive
COCCNC(=O)c1c(N)n(CCC(C)C)c2nc3ccccc3nc12	IL1B secr inh -115.9, DT40 TDP1 no CPT 18.4µM, TDP1 cell CPT 11.6µM, ELG1 repair inh 5.8µM
COC(=O)C1=C(c2ccc(OCc3ccccc3)cc2)C[C@@H]2CC[C@H]1N2C(=O)NCc1cccc(OC)c1	DT40 TDP1 no CPT 21µM, TDP1 cell CPT 18µM, ELG1 repair inh inconclusive
CC(=O)OC1=CC[C@H]2[C@@H]3CC[C@H]4C[C@H](OC(C)=O)[C@@H](OC(C)=O)C[C@]4(C)[C@H]3CC[C@]12C	DT40 TDP1 no CPT 11.6µM, TDP1 cell CPT 14.6µM
COC(=O)C1=C(c2ccc(OCc3ccccc3)cc2)C[C@@H]2CC[C@H]1N2C(=O)NCc1ccc(C(C)(C)C)cc1	DT40 TDP1 no CPT 9.2µM, TDP1 cell CPT 12µM (no result: ELG1 repair inh)
Nc1c(C(=O)OCC2CCCO2)c2nc3ccccc3nc2n1Cc1cccs1 (configuration not stated)	DT40 TDP1 no CPT 18.4µM, HT1080-NT tox inconclusive, TDP1 cell CPT inconclusive, HT1080 IDH1KD tx inconclusive, ELG1 repair inh inconclusive
COc1cc(/C=N/n2cnnc2)ccc1OC(=O)N(C)C	none
[2H]C([2H])([2H])[C@H](N)Cc1ccccc1	none (no result: IL1B secr inh, HT1080-NT tox, HT1080 IDH1KD tx, ELG1 repair inh)
O=C1NC(=O)N(Cc2ccco2)C(=O)/C1=C/C=C/c1ccco1	IL1B secr inh -100.2, DT40 TDP1 no CPT 9.2µM, HT1080-NT tox 23.1µM, TDP1 cell CPT 7.31µM, HT1080 IDH1KD tx 20.6µM, ELG1 repair inh inconclusive
COc1ccc(/C=C2/C(=O)NC(=O)N(Cc3ccco3)C2=O)cc1	none (no result: IL1B secr inh, DT40 TDP1 no CPT, HT1080-NT tox, TDP1 cell CPT, HT1080 IDH1KD tx)
CC(C)CCNC(=O)c1c(N)n(Cc2ccc3c(c2)OCO3)c2nc3ccccc3nc12	IL1B secr inh inconclusive, DT40 TDP1 no CPT inconclusive, TDP1 cell CPT inconclusive, ELG1 repair inh inconclusive
COc1ccccc1NC(=O)N(Cc1ccco1)C1CCN(C(C)=O)CC1	DT40 TDP1 no CPT inconclusive (no result: IL1B secr inh, HT1080-NT tox, HT1080 IDH1KD tx, ELG1 repair inh)
O=C1NC(=O)C(=Cc2coc3ccc(O)cc3c2=O)C(=O)N1	DT40 TDP1 no CPT 20.6µM, TDP1 cell CPT 16.4µM
CCOC(=O)C1(c2ccccc2)CCN(CCC(=O)Nc2cccc(Br)c2)CC1	IL1B secr inh -100.9, DT40 TDP1 no CPT inconclusive, HT1080-NT tox 18.4µM, TDP1 cell CPT inconclusive, HT1080 IDH1KD tx 23.1µM
CCOC(=O)c1c(NS(=O)(=O)c2ccccc2)n(CCCOC)c2nc3ccccc3nc12	IL1B secr inh -96.0, DT40 TDP1 no CPT inconclusive, HT1080-NT tox inconclusive, TDP1 cell CPT inconclusive, HT1080 IDH1KD tx inconclusive
Cc1cc(C=O)c(C)n1C(C)C	none
CN1CC2([N+](=O)[O-])CC=C(Cl)C([N+](=O)[O-])(C1)C2 (configuration not stated)	none
COc1cc(/C=C/[N+](=O)[O-])ccc1OC(=O)c1cccnc1	IL1B secr inh inconclusive, DT40 TDP1 no CPT 2.31µM, TDP1 cell CPT 3.26µM, ELG1 repair inh inconclusive
CCOP(=O)(/C(C#N)=C(\C)O)c1ccccc1 (configuration not stated)	DT40 TDP1 no CPT inconclusive
CN(C)c1ccc(C=C2C(=O)NC(=S)NC2=O)cc1	IL1B secr inh -102.2, DT40 TDP1 no CPT 16.4µM, TDP1 cell CPT 8.2µM, HT1080 IDH1KD tx inconclusive (no result: ELG1 repair inh)
CCOC(=O)C1(c2ccccc2)CCN(CCC(=O)Nc2ccc(OC)cc2)CC1	DT40 TDP1 no CPT inconclusive, TDP1 cell CPT inconclusive (no result: ELG1 repair inh)

Source: PubChem
